Data reported in the antibiotic and cytotoxicity screens of Wong et al. (2023).
Among all 39,000 compounds or so, about 3,300 (8.5%) were called active. The sample as a whole holds a higher share of actives than the screen did.

System: HepG2
Assay: cytotoxicity call (relative viability < 0.9)
Details: 10 µM

Question: `COc1cccc(NC(=O)N[C@H]2CC[C@@H](CC(=O)N3CCOCC3)O[C@@H]2CO)c1` was tested. Which cytotoxicity call did it give?
Answer: Its cytotoxicity call is “inactive”.

Question: `C[C@@H]1CN([C@@H](C)CO)C(=O)c2cc(NS(=O)(=O)c3ccc(F)cc3)ccc2O[C@@H]1CN(C)Cc1ccncc1` was tested. Which cytotoxicity call did it give?
Answer: The cytotoxicity call was “inactive”.

Question: `COc1ccc(CN(C)C[C@H]2OCCCC[C@@H](C)Oc3ccc(NC(=O)NC4CCCCC4)cc3C(=O)N([C@H](C)CO)C[C@H]2C)cc1` was tested. Which cytotoxicity call did it give?
Answer: The cytotoxicity call was “active”.

Question: For `CN(C)C(=O)C[C@@H]1CC[C@@H](NC(=O)C2CCOCC2)[C@H](CO)O1`, which cytotoxicity call is on record?
Answer: Its cytotoxicity call is “inactive”.

Question: Which cytotoxicity call does the source give for `C[C@@H]1CCCCO[C@H](CN(C)C(=O)Nc2ccccc2)[C@@H](C)CN([C@H](C)CO)C(=O)c2cc(NS(=O)(=O)c3ccc(Cl)cc3)ccc2O1` here?
Answer: The cytotoxicity call was “inactive”.

Question: How did the cytotoxicity call turn out when `S=C1NCN(Cc2ccncc2)CN1` was run?
Answer: Its cytotoxicity call is “inactive”.

Question: `C[C@@H]1CN([C@H](C)CO)C(=O)CCCn2cc(nn2)CO[C@@H]1CN(C)C(=O)c1ccc(N2CCN(C)CC2)cc1` was tested. Which cytotoxicity call did it give?
Answer: The cytotoxicity call was “inactive”.

Question: How did the cytotoxicity call turn out when `C[C@@H]1CCCCO[C@H](CN(C)C(=O)Nc2ccc(C(F)(F)F)cc2)[C@@H](C)CN([C@H](C)CO)C(=O)c2cc(NS(=O)(=O)c3ccccc3)ccc2O1` was run?
Answer: The cytotoxicity call was “inactive”.

Question: With `Cc1ccc(S(=O)(=O)Nc2cccc3c2O[C@@H](CN(C)Cc2ccc(-c4ccccc4)cc2)[C@@H](C)CN([C@@H](C)CO)C3=O)cc1` as the compound, how does the cytotoxicity call read?
Answer: The cytotoxicity call was “inactive”.

Question: How did the cytotoxicity call turn out when `O=C(N[C@@H]1CC=CC[C@H](CC(=O)N(CCO)Cc2ccccc2)C(=O)N[C@@H](Cc2ccccc2)COC1=O)OCC1c2ccccc2-c2ccccc21` was run?
Answer: The cytotoxicity call was “inactive”.

Question: How did the cytotoxicity call turn out when `C[C@@H]1CCCCO[C@H](CN(C)Cc2ccncc2)[C@H](C)CN([C@@H](C)CO)C(=O)c2cc(NC(=O)CCC(F)(F)F)ccc2O1` was run?
Answer: Its cytotoxicity call is “inactive”.

Question: For `OCc1ccc(-c2cccs2)cc1`, which cytotoxicity call is on record?
Answer: Its cytotoxicity call is “inactive”.

Question: For `C[C@@H]1CCCCO[C@@H](CN(C)CC2CCCCC2)[C@H](C)CN([C@@H](C)CO)C(=O)c2cc(NS(=O)(=O)c3ccc(Cl)cc3)ccc2O1`, which cytotoxicity call is on record?
Answer: The cytotoxicity call was “inactive”.

Question: `C[C@@H]1CCCCO[C@H](CN(C)C(=O)c2ccncc2)[C@H](C)CN([C@H](C)CO)C(=O)c2cc(NS(C)(=O)=O)ccc2O1` was tested. Which cytotoxicity call did it give?
Answer: Its cytotoxicity call is “inactive”.

Question: For `C[C@@H]1CCCCO[C@@H](CN(C)Cc2ccc3c(c2)OCO3)[C@H](C)CN([C@@H](C)CO)C(=O)c2cc(NS(=O)(=O)c3ccc(F)cc3)ccc2O1`, which cytotoxicity call is on record?
Answer: Its cytotoxicity call is “inactive”.

Question: With `C[C@@H]1CN([C@@H](C)CO)C(=O)c2cc(NC(=O)Nc3ccc(F)cc3)ccc2O[C@H]1CN(C)Cc1ccc(Oc2ccccc2)cc1` as the compound, how does the cytotoxicity call read?
Answer: The cytotoxicity call was “inactive”.

Question: For `O=C(NCc1nc2ccccc2[nH]1)C1=C[C@@H](c2ccc(C(F)(F)F)cc2)C[C@@H](OCc2ccc(CO)cc2)O1`, which cytotoxicity call is on record?
Answer: Its cytotoxicity call is “inactive”.

Question: How did the cytotoxicity call turn out when `C[C@@H]1CN([C@@H](C)CO)C(=O)Cc2cc(NC(=O)Nc3ccc4c(c3)OCO4)ccc2O[C@H]1CN(C)Cc1ccc(Cl)c(Cl)c1` was run?
Answer: The cytotoxicity call was “active”.
